# Assay results: PMC10812921, “Transcriptional Coactivator BOB1 (OBF1, OCA-B) Modulates the Specificity of DNA Recognition by the POU-Domain Factors OCT1 and OCT2 in a Monomeric Configuration”
# How the values were obtained:
# [1] = target: POU1 (OCT1 POU domain) (human, UniProt P14859 260-458); test: EMSA-SELEX-seq; no BOB1; 20 mM Tris-HCl pH 7.6, 140 mM NaCl, 10% glycerol, 0.5 mM EDTA, 0.05% Triton X-100, 0.1 mg/mL BSA, 0.1 mg/mL poly(dI-dC), 5 mM DTT, room temperature, 20 min; high values mean tight binding; details: protein: recombinant; dsDNA, one strand shown
# Summary of the method: (§1)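 With or without 28 ng coactivator protein, 30 ng of tagged POU-domain protein was combined with 300 ng of a PCR-amplified double-stranded random 35-nt library in 20 μL Tris–HCl pH 7.6 binding buffer for 20 min at RT. The protein came from E. coli BL21 and had been purified under denaturing conditions and renatured. Four rounds of cutting complex bands from native 6% PAGE, elution and PCR amplification preceded Illumina sequencing. The binding preference figure is the percentage of sequenced 8-mers matching a motif pattern.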
# [2] = target: T1, POU2 (OCT2 POU domain) (human, UniProt P09086 175-386); test: as above; details: protein: recombinant; dsDNA, one strand shown
# T1 sequence: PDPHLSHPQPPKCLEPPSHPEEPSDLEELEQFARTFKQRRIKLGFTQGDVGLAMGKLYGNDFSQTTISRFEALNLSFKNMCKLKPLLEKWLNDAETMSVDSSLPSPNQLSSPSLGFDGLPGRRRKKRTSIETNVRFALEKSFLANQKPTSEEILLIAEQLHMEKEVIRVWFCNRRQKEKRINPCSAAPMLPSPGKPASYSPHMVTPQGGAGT
# Summary of the method: as §1
# [3] = target: POU1 (OCT1 POU domain);BOB1 (OBF1, OCA-B) (human;human, UniProt P14859;Q16633 260-458;1-256, |); test: EMSA-SELEX-seq; with BOB1 (ternary complex band); 20 mM Tris-HCl pH 7.6, 140 mM NaCl, 10% glycerol, 0.5 mM EDTA, 0.05% Triton X-100, 0.1 mg/mL BSA, 0.1 mg/mL poly(dI-dC), 5 mM DTT, room temperature, 20 min; high values mean tight binding; details: protein: recombinant;recombinant; copies: 1;1; dsDNA, one strand shown
# Summary of the method: as §1
# [4] = target: T2, POU2 (OCT2 POU domain);BOB1 (OBF1, OCA-B) (human;human, UniProt P09086;Q16633 175-386;1-256, |); test: as above; details: protein: recombinant;recombinant; copies: 1;1; dsDNA, one strand shown
# T2 sequence 1: T1 sequence
# T2 sequence 2: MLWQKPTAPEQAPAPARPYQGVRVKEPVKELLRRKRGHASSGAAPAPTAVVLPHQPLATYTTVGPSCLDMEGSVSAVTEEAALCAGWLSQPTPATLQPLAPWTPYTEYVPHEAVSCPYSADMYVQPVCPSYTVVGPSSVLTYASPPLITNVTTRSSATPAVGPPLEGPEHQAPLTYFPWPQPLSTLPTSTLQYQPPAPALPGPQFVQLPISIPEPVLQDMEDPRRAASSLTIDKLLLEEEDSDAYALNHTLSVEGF
# Summary of the method: as §1
# POU1 (OCT1 POU domain), sequence (P14859 260-458): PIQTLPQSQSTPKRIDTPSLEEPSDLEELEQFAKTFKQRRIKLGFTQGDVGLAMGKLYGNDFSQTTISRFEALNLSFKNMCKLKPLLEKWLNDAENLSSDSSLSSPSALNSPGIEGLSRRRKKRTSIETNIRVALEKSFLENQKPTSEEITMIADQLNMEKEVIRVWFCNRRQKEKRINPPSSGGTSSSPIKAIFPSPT
Sequence,binding signal [1],binding signal [2],binding signal [3],binding signal [4]
AGGCAAAC,0.0866 % of ANNNNAAN 8-mers,0.0512 % of ANNNNAAN 8-mers,0.157 % of ANNNNAAN 8-mers,0.0817 % of ANNNNAAN 8-mers
ACTTCAAT,0.0256 % of ANNNNAAN 8-mers,0.038 % of ANNNNAAN 8-mers,0.0363 % of ANNNNAAN 8-mers,0.0446 % of ANNNNAAN 8-mers
ACAGTAAT,0.0614 % of ANNNNAAN 8-mers,0.0725 % of ANNNNAAN 8-mers,0.0406 % of ANNNNAAN 8-mers,0.0553 % of ANNNNAAN 8-mers
ACTGCAAA,0.0416 % of ANNNNAAN 8-mers,0.0397 % of ANNNNAAN 8-mers,0.0535 % of ANNNNAAN 8-mers,0.0264 % of ANNNNAAN 8-mers
AGAAAAAT,0.0946 % of ANNNNAAN 8-mers,0.0886 % of ANNNNAAN 8-mers,0.0921 % of ANNNNAAN 8-mers,0.09 % of ANNNNAAN 8-mers
AGTGCAAC,0.0118 % of ANNNNAAN 8-mers,0.0219 % of ANNNNAAN 8-mers,0.0113 % of ANNNNAAN 8-mers,0.0215 % of ANNNNAAN 8-mers
AGCTTAAA,0.037 % of ANNNNAAN 8-mers,0.0437 % of ANNNNAAN 8-mers,0.0258 % of ANNNNAAN 8-mers,0.0421 % of ANNNNAAN 8-mers
ACGCAAAC,0.0614 % of ANNNNAAN 8-mers,0.0437 % of ANNNNAAN 8-mers,0.103 % of ANNNNAAN 8-mers,0.0512 % of ANNNNAAN 8-mers
ACGAGAAA,0.0381 % of ANNNNAAN 8-mers,0.0437 % of ANNNNAAN 8-mers,0.0355 % of ANNNNAAN 8-mers,0.038 % of ANNNNAAN 8-mers
AACACAAC,0.016 % of ANNNNAAN 8-mers,0.019 % of ANNNNAAN 8-mers,0.014 % of ANNNNAAN 8-mers,0.0272 % of ANNNNAAN 8-mers
AATACAAA,0.134 % of ANNNNAAN 8-mers,0.108 % of ANNNNAAN 8-mers,0.148 % of ANNNNAAN 8-mers,0.121 % of ANNNNAAN 8-mers
AACTTAAC,0.0294 % of ANNNNAAN 8-mers,0.0288 % of ANNNNAAN 8-mers,0.0234 % of ANNNNAAN 8-mers,0.0248 % of ANNNNAAN 8-mers
AACACAAT,0.0351 % of ANNNNAAN 8-mers,0.0351 % of ANNNNAAN 8-mers,0.0293 % of ANNNNAAN 8-mers,0.0421 % of ANNNNAAN 8-mers
ATCGGAAT,0.0717 % of ANNNNAAN 8-mers,0.0869 % of ANNNNAAN 8-mers,0.0581 % of ANNNNAAN 8-mers,0.0768 % of ANNNNAAN 8-mers
AACTCAAA,0.0397 % of ANNNNAAN 8-mers,0.0368 % of ANNNNAAN 8-mers,0.0445 % of ANNNNAAN 8-mers,0.0231 % of ANNNNAAN 8-mers
ATCAAAAT,0.095 % of ANNNNAAN 8-mers,0.0932 % of ANNNNAAN 8-mers,0.106 % of ANNNNAAN 8-mers,0.0743 % of ANNNNAAN 8-mers
AACTTAAA,0.0526 % of ANNNNAAN 8-mers,0.0501 % of ANNNNAAN 8-mers,0.046 % of ANNNNAAN 8-mers,0.038 % of ANNNNAAN 8-mers
AAGAGAAC,0.0271 % of ANNNNAAN 8-mers,0.0391 % of ANNNNAAN 8-mers,0.0285 % of ANNNNAAN 8-mers,0.0289 % of ANNNNAAN 8-mers
AAGGTAAG,0.0416 % of ANNNNAAN 8-mers,0.0478 % of ANNNNAAN 8-mers,0.0468 % of ANNNNAAN 8-mers,0.0545 % of ANNNNAAN 8-mers
AACAGAAG,0.0244 % of ANNNNAAN 8-mers,0.0339 % of ANNNNAAN 8-mers,0.0273 % of ANNNNAAN 8-mers,0.0297 % of ANNNNAAN 8-mers
AATAGAAC,0.0381 % of ANNNNAAN 8-mers,0.0541 % of ANNNNAAN 8-mers,0.0382 % of ANNNNAAN 8-mers,0.0462 % of ANNNNAAN 8-mers
AATCTAAC,0.0328 % of ANNNNAAN 8-mers,0.0339 % of ANNNNAAN 8-mers,0.0316 % of ANNNNAAN 8-mers,0.0272 % of ANNNNAAN 8-mers
AGGACAAC,0.0198 % of ANNNNAAN 8-mers,0.0305 % of ANNNNAAN 8-mers,0.0187 % of ANNNNAAN 8-mers,0.0206 % of ANNNNAAN 8-mers
AAACCAAA,0.0538 % of ANNNNAAN 8-mers,0.0506 % of ANNNNAAN 8-mers,0.0761 % of ANNNNAAN 8-mers,0.0446 % of ANNNNAAN 8-mers
AGCGCAAC,0.0103 % of ANNNNAAN 8-mers,0.0104 % of ANNNNAAN 8-mers,0.0125 % of ANNNNAAN 8-mers,0.0107 % of ANNNNAAN 8-mers
ACAGCAAG,0.0156 % of ANNNNAAN 8-mers,0.0155 % of ANNNNAAN 8-mers,0.0164 % of ANNNNAAN 8-mers,0.014 % of ANNNNAAN 8-mers
ACGATAAC,0.0252 % of ANNNNAAN 8-mers,0.0293 % of ANNNNAAN 8-mers,0.0191 % of ANNNNAAN 8-mers,0.0264 % of ANNNNAAN 8-mers
AGCTCAAA,0.0252 % of ANNNNAAN 8-mers,0.0213 % of ANNNNAAN 8-mers,0.0242 % of ANNNNAAN 8-mers,0.0264 % of ANNNNAAN 8-mers
ATGAGAAG,0.0709 % of ANNNNAAN 8-mers,0.088 % of ANNNNAAN 8-mers,0.0652 % of ANNNNAAN 8-mers,0.0553 % of ANNNNAAN 8-mers
ATCTGAAC,0.0275 % of ANNNNAAN 8-mers,0.0265 % of ANNNNAAN 8-mers,0.0258 % of ANNNNAAN 8-mers,0.0429 % of ANNNNAAN 8-mers
